# D1 ag: human D1 receptor agonism. P21728. HEK293 T-REx D1 cells, calcium flux, agonist mode. activation, % at 2 µM. 360,000 tested, 1% active; in the data active = activation above about 30%; also: 0% is about no effect
#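 Tetracycline-induced HEK293 TREx D1 cells, force-coupled to calcium signalling, were dye-loaded with a no-wash calcium kit. Compound was pin-added after a 10 s baseline. Fluorescence was read kinetically at 1 cycle/s for 180 s, with calcium rises flagged as agonism.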
# D3 ag: D3 dopamine receptor (human) agonism. D3R DiscoveRx beta-arrestin cells, luminescence, 90 min. max activation, %. 410,000 tested, 0.58% active. AID 652048; in the data active = max activation above about 30%; also: 0% is about no effect
# Target sequence (P35462 whole entry, looked up): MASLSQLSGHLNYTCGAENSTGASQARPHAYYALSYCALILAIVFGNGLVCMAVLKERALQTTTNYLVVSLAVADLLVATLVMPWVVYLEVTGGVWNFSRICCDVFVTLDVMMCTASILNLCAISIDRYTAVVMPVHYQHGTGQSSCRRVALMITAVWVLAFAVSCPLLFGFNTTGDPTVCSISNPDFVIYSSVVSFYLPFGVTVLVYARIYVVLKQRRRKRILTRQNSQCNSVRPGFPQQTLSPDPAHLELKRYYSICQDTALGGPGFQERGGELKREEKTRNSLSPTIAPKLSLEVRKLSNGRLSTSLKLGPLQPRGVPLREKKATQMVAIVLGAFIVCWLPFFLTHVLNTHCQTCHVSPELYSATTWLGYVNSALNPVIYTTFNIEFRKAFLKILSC
#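 Agonist mode: compounds and dopamine controls were applied to plated cells for 90 min at 37 degrees C after an overnight attachment at 1500 cells/well. Luminescent read-out followed 30 - 60 minutes at room temperature with DiscoveRx detection reagent.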
# D1 potentiator: enhances dopamine response at the human D1 receptor | potentiation, % at 10 µM | 360,000 tested, 0.036% active | HEK293 TREx D1 cells, calcium flux, dopamine EC20 potentiation | AID 504651 | P21728; in the data active = potentiation above about 30%; also: 0% is about no effect
# D1 antagonist: antagonists of human D1 dopamine receptor. P21728. HEK293 TREx D1 cells, calcium flux, dopamine EC80; active compounds read low. activity change, negative = inhibition, % at 10 µM. 360,000 tested, 3.2% active. AID 504652; in the data active = activity change below about -30%; also: % is scaled to controls: 0 for no effect and ±100 for the full control effect
#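 Calcium flux readout: force-coupled, inducible Hek293 Trex D1 line, cells induced overnight at 30 C with tetracycline, dye-loaded 30–90 min at RT. Antagonism scored against EC80 dopamine challenge given 180 s after compound.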
# ERG-DNA inh: ERG Ets/DNA interaction inhibition | P11308 | 370,000 tested, 0.028% active | fluorescence polarization, His-ERG Ets domain / labelled DNA | AID 624246 | Potency, µM (top dose mostly 76.9 µM), inactives show top-dose FP activity, negative = inhibition, usual class: inhibitors; active = well fitted inhibition curve with a large enough effect in the polarisation, with a control signal flat; inconclusive = small, poorly fitted or top-dose-only effect, or effect the other way, or a change in a side signal; inactive = no such curve, though single readings can be large or run the other way; the % refers to the polarisation;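 also: polarization taken with two DNA probes labelled with fluorescein and Texas red; potency is read from the fitted curve at half-maximal effect; % of control where 0% means no effect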
#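 His-tagged ERG Ets domain (1 uM in the protein solution; 300mM KCl, 50mM Tris-HCl, 1mM EDTA, 1mM DTT, pH 7.5) received compound, then a probe mix of 5 nM fluorescein-DNA and 100nM Texas-615-DNA. Fluorescence polarization was read for both dyes.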
# DRD3 antagonist: antagonists of human D3 dopamine receptor; P35462; D3R cells, DiscoveRx beta-arrestin luminescence, antagonist mode; active compounds read low; max response, negative = inhibition, %; 360,000 tested, 2.5% active; in the data active = max response below about -50%; inconclusive = no clear call, values can overlap the other calls; also: % is scaled to controls: 0 for no effect and ±100 for the full control effect
#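 Cells expressing the human receptor were seeded at 1500 cells/well, incubated overnight at 37 degrees C in 5% CO2, then exposed to library compounds with dopamine controls for 90 minutes at 37 degrees C before luminescent detection.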
# * = called active by the depositor; ? = inconclusive; · = no result given; [ ] = remark or other dose. Rows were chosen to be rich in hits. Some 6.1% of all compounds tested hit in one or more screens of this group.
SMILES,D1 ag,D3 ag,D1 potentiator,D1 antagonist,ERG-DNA inh,DRD3 antagonist
Cc1ccc(CONC(=O)c2ccc(C)cc2)cc1,1,-2,-5,-30*,-4%,3
CC12CCC(=O)N1C(C(=O)OCC(=O)Nc1sccc1C#N)CS2 (stereo not drawn),4,-3,6,1,-7%,7
Cc1nn(-c2ccccc2)c(C)c1CCC(=O)O,3,-6,3,19,3%,-22
O=C(Cc1ccc(Cl)cc1)NC(=S)Nc1ccccc1N1CCOCC1,34*,-2,12,-34*,6%,0
CSc1ccc(CNc2nnnn2C)cc1,-1,46*,1,-20,-3%,-3
C[C@@]12CCC=C[C@H]1[C@H](c1ccoc1)N(Cc1ccccc1)C2=O,1,5,-2,-18,0%,-29
O=C(CNCCc1ccccc1)Nc1ccc(C(=O)N2CCCCC2)cc1,9,-5,-9,21,-6%,10
CCOC(=O)C1(C)CCN1C(=O)c1cccc(Cl)c1 (stereo not drawn),·,48*,·,·,·,0
CCOc1ccc(C(=O)Nc2ccc(N3CCN(C)CC3)cc2)cc1[N+](=O)[O-],2,-2,0,-10,3%,-22
Cc1cccc(C(=O)NC(=S)NNC(=O)c2ccc(Cl)cc2)c1,172*,3,24,34,1%,8
CC(C)(C)C(=O)c1sc2nc(-c3cccs3)cc(C(F)(F)F)c2c1N,0,1,-1,-5,1%,-19
CCOc1ccc(Br)cc1S(=O)(=O)Nc1ccc(C(=O)Nc2ccc(C)cc2)cc1,10,0,2,28,·,24
CCN1CCc2nc3sc(C(=O)c4ccc(F)cc4)c(N)c3cc2C1,30*,4,0,-14,6%,·
COc1ccc(C(NC(=O)CN2C(=O)NC3(CCc4ccccc43)C2=O)c2ccc(OC)cc2)cc1 (stereo not drawn),2,-7,-7,-7,2%,-3
On1ccccc1=S,1,-47,-3,1,-10%,-140*
CC(=O)Nc1cc(NC(C)=O)cc(C(=O)OCC(=O)N(c2ccccc2)C2CCS(=O)(=O)C2)c1 (stereo not drawn),0,0,-7,7,0%,21
O=C(c1ccc(NS(=O)(=O)c2ccccc2)cc1)N1CCCC1,2,-4,-1,-20,2%,21
O=C1/C(=C\c2ccc(O)cc2)SC(=S)N1c1cccnc1,66*,-10,-6,-2,111%,-28
CN=C(C[N+](=O)[O-])NCCSCc1ccc(CN(C)C)o1,·,-66,·,·,2%,-59*
CCN1CCN(c2ncc3c(n2)CCN(Cc2ccccc2C)C3)CC1,3,-10,0,10,0%,·
CCOC(=O)N1CCC(NC(=O)CS(=O)Cc2nc(-c3ccc(C)cc3)oc2C)CC1 (stereo not drawn),-1,6,-2,-35*,8%,15
CN=C1N(C)C[C@@H]2[C@@H]3C(=O)N(Cc4ccccc4)C(=O)[C@@H]3[C@](Cc3ccccc3)(C(=O)OC)N12,·,9,·,·,12%,-4
COc1ccc(CN2CCCN(CC(=O)Nc3ccc4c(c3)OCCO4)S2(=O)=O)cc1,2,2,-1,-16,1%,·
CN(CC(=O)NCc1ccccc1)S(=O)(=O)c1ccc2c(c1)CCC(=O)N2,1,1,5,1,11%,9
C[C@]12C(=O)N(c3ccc(C(F)(F)F)cc3)C(=O)N1[C@H]1c3ccccc3OC[C@@H]1[C@H]2c1ccccc1,·,5,·,·,3%,25
SMILES,D1 ag,D3 ag,D1 potentiator,D1 antagonist,ERG-DNA inh,DRD3 antagonist
CC1CCN(c2nc(-c3ccccc3)cc(C(F)(F)F)n2)CC1,3,2,2,-16,-2%,-22
Cn1c(=O)oc2cc(S(=O)(=O)N3CCCC(C(=O)N4CCc5ccccc5C4)C3)ccc21 (stereo not drawn),12,-6,·,-38*,-12%,?
O=C(NCCN1CCN(c2ccccc2)CC1)c1ccc(NC(=O)C2CCCO2)cc1 (stereo not drawn),-1,70*,-1,6,-2%,-15
CCOC(=O)C1CCCN(Cc2nc(N)nc(Nc3ccccc3)n2)C1 (stereo not drawn),-4,-23,2,15,-3%,-60*
Cc1ccc(C(=O)N/N=C/c2ccc(S(=O)(=O)O)o2)c(Cl)c1,4,7,-1,-19,14%,24
Cc1ccc(-c2noc(CSc3nnc(C)n3-c3ccc(F)cc3)n2)cc1,7,-4,-1,-1,0%,·
CCOCCN1CCN(c2c(CC)c(C)nc3cc(-c4cc(OC)cc(OC)c4)nn23)CC1,3,1,-5,-27,-6%,16
C/C(=N\Nc1nccnc1Cl)c1ccc(Br)cc1,2,1,-4,7,-4%,0
CCn1c(SCC(=O)Nc2ccc(Cl)cc2)nc2nc3c(cc2c1=O)CCCC3,2,25,-3,8,-1%,23
Nc1cccc(-n2cccc2)c1,2,-3,2,12,9%,13
CC(C)(C)c1ccc(S(=O)(=O)NC(Cc2ccccc2)C(=O)O)cc1 (stereo not drawn),3,-19,0,-32*,6%,24
COc1ccc(Oc2cc(C)c3ccccc3n2)cc1,2,30*,7,21,-3%,-7
COc1cc(N)c(Cl)cc1C(=O)OCC(=O)Nc1cccnc1Cl,3,-2,-3,-4,-3%,-13
CCN(CC)S(=O)(=O)c1cccc(NC2=NCCCCC2)c1,2,0,-4,-36*,-1%,4
COc1ccc(N=Nc2nc3ccc(Br)cc3n2C)cc1,343*,-4,1,24,-2%,-22
Cc1ncc(C23CC4CC(CC(C4)C2)C3)[nH]1,7,-5,5,9,-11%,-55*
COc1ccc(OC)c(NC(=O)Cn2c(=O)oc3cc(S(=O)(=O)NCc4ccccc4)ccc32)c1,6,3,6,-8,-9%,·
Cc1cc(C)nc(N/N=C/C2=C(N3CCOCC3)C(=C/c3ccccc3)/CC2)n1,0,13,-12,-45*,-2%,-17
Clc1nc(-c2n[nH]nc2Cl)n[nH]1,0,5,-6,-31*,2%,-19
O=C(O)c1ccc2c(c1)C(=O)N(Cc1ccccc1)C2=O,3,-2,2,-14,-8%,-51*
Nc1ccc(S(=O)(=O)NC2=NCCCCC2)cc1N,3,-8,-5,12,-4%,-13
